According to ChEMBL document CHEMBL3988442, “University of Dundee, Small-Polar-MMV Screening Library” (2021):
Among all 48,000 compounds or so, about 13,000 (27%) showed an effect of 50% or more. Some of the results follow.

test system: Wolbachia pipientis; experiment: Anti-Wolbachia Cell-Based Screen; assay type: functional; design: scale not given: in the data most compounds retested in dose-response had high values; conditions: 5 µM

Compound | Percent Effect
Cc1ccc(C(=O)N2CCCCC2c2[nH]ncc2S(C)(=O)=O)s1 (stereo not drawn) | 77.94%
COCCN1CC(O)CN(C(=O)c2cccc(C(F)(F)F)c2)CC1=O (stereo not drawn) | 96.14%
O=c1n(Cc2cccc(F)c2)nc2ncccn12 | 124.9%
Cc1cc(F)c2c(c1)CCCN2Cc1nc2c(cnn2C)c(=O)[nH]1 | -12.02%
Cc1cccc(S(=O)(=O)N2C[C@H]3C[C@H](C(=O)N(C)C)[C@@H](C2)O3)c1 | -13.43%
CC1CCN(c2cc(NC(=O)C3CC3)ncn2)CC1 | 10.56%
Cc1cc(C)n(CCNCc2cc(-c3ccc(Cl)cc3)c[nH]c2=O)n1 | 101%
COc1ccc(C(=O)N2C[C@@H](NC(=O)N(C)C)[C@H](C(C)C)C2)c(OC)n1 | 83.06%
Cc1cc(C)c2[nH]c(=O)c(CN3CCCC(O)(CO)C3)cc2c1 (stereo not drawn) | -6.012%
CSC1(CNC(=O)NCc2sccc2C)CCOCC1 | -11.79%
COc1cc(N2CCCC(c3nccn3Cc3ccncc3)C2)ncn1 (stereo not drawn) | 26.87%
c1cnc2c(c1)nc1n2[C@@H](CNC2CCOCC2)COC1 | -0.09884%
CCCC(=O)N(Cc1ccncc1)C(C)CC (stereo not drawn) | -14.56%
COc1ccc(NC(=O)CCc2c(C)nc3cc(O)nn3c2C)cn1 | 3.127%
O=C(c1ccc[nH]1)N1CCOC2(COCCN(c3cncnc3)C2)C1 (stereo not drawn) | -9.951%
O=C(O)C(F)(F)F.O=C([C@@H]1C[C@@H]2CCN(Cc3ccoc3)C[C@H]2O1)N1CCCC1 | 103.1%
CN(C)c1cccc(C2CCN(c3ncccn3)CC2)n1 | 105.5%
CSCCC(=O)N1CCCN(c2ccccc2C)CC1 | -1.705%
CC(NC(=O)c1cccnc1N(C)C)c1ccccc1Br (stereo not drawn) | 9.946%
COCC(=O)NCC1Cn2nnc(-c3ccoc3)c2CO1 (stereo not drawn) | -10%
CN(C)C[C@H]1C[C@@H]2CN(C(=O)c3ccno3)C[C@@H]2O1.O=C(O)C(F)(F)F | -9.995%
CCc1nccc(CN2CCCC(CNC(=O)c3ccccn3)C2)n1 (stereo not drawn) | -4.435%
Cc1cc(N2CCC(Cc3ncccn3)C2)ncn1 (stereo not drawn) | 90.07%
Cc1nn(C)c(N2CCOCC2)c1CNCc1nccs1 | -7.203%
N#CCCN(c1ccc(F)cc1)S(=O)(=O)CC1CCCCO1 (stereo not drawn) | -8.338%

Compound | Percent Effect
CCSc1ccc(NC(=O)NC(C)c2c(C)noc2C)cn1 (stereo not drawn) | -11.22%
CCOCC1CN(C(=O)c2ccoc2C)Cc2cnn(C)c21 (stereo not drawn) | 98.5%
COc1ccccc1Oc1ncccc1CNC(=O)[C@H](N)CC(C)(C)C | -16.84%
O=C(NCCNC(=O)C1CCCCC1)NCCn1cccc1 | 0.3641%
Cn1nc(C2CN(C(=O)c3cccnc3)C2)c2nccnc21 | 106.4%
Cc1noc(C)c1C(=O)N(C)C(C)c1ccncc1 (stereo not drawn) | -19.42%
Cc1cc(C[C@@H]2COC[C@H]2NCc2ccc(Br)s2)on1.O=C(O)CC(O)(CC(=O)O)C(=O)O | -4.105%
CC(=O)NCCc1ccc(S(=O)(=O)N(CC(C)C)C(C)C)s1 | -14.51%
CCC(NC(=O)c1cc(NC(C)=O)ccc1Cl)c1cc(C)ccn1 (stereo not drawn) | -8.351%
Cc1cc(C(=O)N2CCCC(Cn3cc(C4CC4)nn3)C2)nc(C)n1 (stereo not drawn) | -17.66%
Cc1ccc(-c2ncc(CN3CCN(C(=O)N(C)C)CC3)s2)o1 | 25.76%
CC(=O)N(C)C1CCN(C(=O)NCC(C)Cc2cccs2)CC1 (stereo not drawn) | 8.983%
Nc1no[n+]([O-])c1C(=O)NCc1cccnc1 | 115%
Cc1cnc(N2CCC3(C2)CN(S(=O)(=O)C2CC2)C3)nc1 | -23.78%
CCn1nc(C)c2ccn(CC(=O)NC3CC3)c(=O)c21 | 112.9%
CCC[C@@H]1CN(C(=O)c2ccccc2-c2ccccc2)C[C@H]1N(C)C | -11.45%
CCC(=O)Nc1cc(Br)cn(C)c1=O | 3.06%
COc1ncccc1NC(=O)NCC(O)c1ccc(F)cc1F (stereo not drawn) | 0.8108%
CCN1CCOC(CNCc2ccccc2OCC(=O)N(C)C)C1 (stereo not drawn) | -2.531%
Cc1nc(-c2cnn(C)c2)nc2c1CN(C(=O)c1ccc[nH]1)CC2 | -2.829%
COc1ccc(S(=O)(=O)NCc2cccnc2N(C)C)cc1F | -8.756%
Cc1c(C(=O)NCC2CCN(Cc3ccco3)C2)[nH]c2ccccc12 (stereo not drawn) | 19.49%
CC(C)Cn1ccc2c(NC(=O)c3n[nH]c4c3CCC4)cccc21 | 106.4%
Cc1ccc(N2CCCC(N(C)Cc3nc(C)c(C)o3)C2)nn1 (stereo not drawn) | -10.05%
CCn1c(CN(C)C)nnc1C1CCN(c2nccc(NC)n2)CC1 | -2.442%

Compound | Percent Effect
Fc1cccc(C(NCc2ncc[nH]2)c2ccccc2)c1 (stereo not drawn) | -7.792%
CNC(=O)CCN1CCN(C(C)c2ccc(Cl)cc2)CC1 (stereo not drawn) | 7.005%
CCC(C)N(Cc1cccnc1)Cc1ccccc1Cn1cccn1 (stereo not drawn) | 1.099%
O=C(c1cccc(S(=O)(=O)NCCc2ccccn2)c1)N1CCOCC1 | -3.428%
CCc1nc(C(=O)N2CCOCC2CC(=O)c2ccccc2)c[nH]1 (stereo not drawn) | -17.76%
CC(C)NC(=O)C1CCC2(CCN(Cc3cnn(C)c3)CC2)CO1.O=C(O)C(F)(F)F (stereo not drawn) | -4.372%
Nc1nc2nc(C3CCCN(C(=O)c4cnccn4)C3)ccc2s1 (stereo not drawn) | 126%
Cc1cc(C[C@@H]2CCC[C@H]2NCc2ccc(C(F)(F)F)cc2)on1.O=C(O)CC(O)(CC(=O)O)C(=O)O | 113.9%
CCC(=O)NCC(=O)N(C)C(c1ccc(Cl)cc1)c1cccnc1 (stereo not drawn) | 138.5%
CC(=O)N1CCC2(CCN(CC3CCOC3)C2)CC1 (stereo not drawn) | 104%
CSc1nccc(NCC2CNCCO2)n1 (stereo not drawn) | 3.575%
CCc1cc(N2CCC(NCCc3ccccc3F)CC2)nc(C)n1 | 82.1%
CCCc1nnc(NC(=O)NC(C)Cn2cccn2)s1 (stereo not drawn) | 106.7%
CN(Cc1ccc(C(=O)NCC2COCCO2)c(=O)[nH]1)CC(C)(C)C (stereo not drawn) | -4.558%
CCC(=O)N1CCCC1c1nccnc1Nc1nc(C)cc(C)n1 (stereo not drawn) | 4.912%
Cc1cccnc1C(Nc1nccc(C2CCCC2)n1)C1CC1 (stereo not drawn) | -13.6%
CCc1nnc(CN2CCC(C3CCCCCN3C(=O)C3CC3)CC2)o1 (stereo not drawn) | 5.041%
CN1C(=O)CO[C@H](c2ccc(NC(=O)c3cccnc3)cc2)[C@H]1CO | -10.51%
CCN(Cc1cccc(Cl)c1)Cc1ncc(C(C)(C)C)o1 | -36.69%
O=C(NCCCn1cccn1)C1CCC(=O)N(Cc2ccccc2F)C1 (stereo not drawn) | -2.925%
Cn1cc(C2=NOC(C(=O)NC3(c4cccc(F)c4)CCCC3)C2)cn1 (stereo not drawn) | 105.1%
COCCN1CCN(Cc2cccc(C(=O)N(C)C)c2)CC1C (stereo not drawn) | -4.413%
Cc1cccc(CN2Cc3ncn(C)c3C(COCC(=O)N(C)C)C2)n1.O=C(O)C(F)(F)F.O=C(O)C(F)(F)F.O=C(O)C(F)(F)F (stereo not drawn) | 115.6%
